Luciferase inh = Firefly luciferase inhibition profiling of diverse chemical library using quantitative high-throughput screening; Luciferin 4-monooxygenase (Photinus pyralis), P08659; purified P. pyralis luciferase, luminescence, biochemical; Potency, µM (titrated, usually from 115 µM), actives largely listed as inhibitors; hit rate 2.5% among 76,000; AID 1347043, 2019; further: nearly all actives have a fitted effect of over 65% in size
Target sequence (P08659 whole entry, looked up): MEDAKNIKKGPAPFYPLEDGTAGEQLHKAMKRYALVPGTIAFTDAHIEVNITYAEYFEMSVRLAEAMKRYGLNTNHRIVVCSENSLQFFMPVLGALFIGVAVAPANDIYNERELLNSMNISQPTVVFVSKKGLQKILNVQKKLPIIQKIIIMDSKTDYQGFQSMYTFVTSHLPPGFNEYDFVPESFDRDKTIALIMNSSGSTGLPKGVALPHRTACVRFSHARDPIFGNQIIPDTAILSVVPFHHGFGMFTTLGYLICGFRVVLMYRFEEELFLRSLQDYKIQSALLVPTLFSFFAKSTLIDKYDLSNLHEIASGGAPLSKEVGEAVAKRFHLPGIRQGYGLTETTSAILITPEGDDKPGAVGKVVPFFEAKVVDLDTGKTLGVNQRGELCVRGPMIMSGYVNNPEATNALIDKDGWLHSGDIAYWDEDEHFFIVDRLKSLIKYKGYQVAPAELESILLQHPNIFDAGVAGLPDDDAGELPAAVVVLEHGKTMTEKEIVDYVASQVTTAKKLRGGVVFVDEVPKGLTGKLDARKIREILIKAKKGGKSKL
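Purified 10nM P. pyralis luciferase with 10uM D-luciferin and 10uM ATP in 50mM Tris acetate pH 7.5, 10mM Mg acetate, 0.01% Tween-20, 0.05% BSA. qHTS titration; luminescence read by CCD imager.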
3T3 cytotox = Cytotoxic Profiling in NIH 3T3 Cell Line of Diverse Libraries Using Quantitative High-Throughput Screening; NIH 3T3 viability, CellTiter-Glo ATP luminescence, 48-72 h; Potency, µM (top dose mostly 96.7 µM), inactives show top-dose activity change, negative = cytotoxicity, actives largely listed as inhibitors; hit rate 4.3% among 94,000; AID 1345082, 2018; further: nearly all actives have a fitted effect of over 55% in size
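Cells were seeded at 400 per well, treated with pin-transferred compound, and kept 48 or 72 hr at 37 °C before CellTiter-Glo addition and luminescence imaging of cellular ATP.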
NPR1 antag = Natriuretic polypeptide receptor (hNpr1) antagonism - Primary qHTS; Potency, µM (doses to about 46.3 µM), for inactives: at the highest dose activity change, negative = inhibition, usual class: inhibitors; Atrial natriuretic peptide receptor 1 (Homo sapiens), P16066; HEK293 hNpr1 GloSensor cGMP, ANP-stimulated luminescence; hit rate 1.6% among 76,000; AID 1347048, 2019; calls by dose curve; further: nearly all actives have a fitted effect of over 60% in size
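Compound pre-incubated 30 min at room temperature on GloSensor-loaded HEK293 cells stably carrying hNpr1 and the pGS-40F cGMP biosensor. Stimulation uses hNppA at 0.1 nM final; luminescence is taken at baseline and 20 min post-agonist.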
HEK cytotox = Cytotoxic Profiling in HEK 293 Cell Line of Diverse Libraries Using Quantitative High-Throughput Screening | HEK 293 viability, ATP luminescence (CellTiter-Glo), 48-72 h | Potency, µM (doses to about 115 µM), for the others: top-dose activity change, negative = cytotoxicity, most hits filed as inhibitors | hit rate 6.6% among 94,000; further: nearly all actives have a fitted effect of over 60% in size
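Read-out: CellTiter-Glo ATP luminescence. Cells: HEK 293, 250 cells/well. Exposure: 48 or 72 hr, 37 degree Celsius.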
The depositor's hits bear a star; i = inactive; ? = inconclusive; / = no result shown; [ ] = another dose, or the depositor's remark. Sampled rows, rich in hits. Any-hit rate of the full collection: about 11%. Unless noted, the call rests on the fitted dose curve; in most records, active means well fitted curve in the direction sought with a large enough effect; inconclusive means small, poorly fitted or top-dose-only effect, or another doubt; inactive means no such curve, though single readings can be large; an effect the other way counts as inactive or inconclusive. On the % scale 0 is the no-effect control and ±100 the full control effect; potency means the concentration at half of the fitted maximal effect.

SMILES	Luciferase inh	3T3 cytotox	NPR1 antag	HEK cytotox
CC(=O)Nc1cccc(-c2n[nH]c3c2CC(=O)N(CCOc2ccccc2)C3)c1	i	35.5µM*	-30.4%[70.6 µM]	?
CC(C)(C)C(=O)NC1CCN(C(=O)c2ccc(-c3cncnc3)cc2)CC1	/	-22.1%	/	-20.1%
O=C(c1ccccc1)N1CCCN(Cc2ccc3c(c2)OCO3)c2ccccc21	i	?	-3.9%	35.5µM*
O=C(C[C@@H]1CCNC[C@@H]1Cc1cc(-c2ccccc2)on1)N1CCCCC1	i	?	-2.0%[70.6 µM]	?
Cn1cc(CN2CCOC[C@H]2c2ncc(-c3ccc(S(C)(=O)=O)cc3)[nH]2)c2ccccc21	i	35.5µM*	-3.4%	20µM*
O=C(Nc1cccc(C(F)(F)F)c1)O[C@@H]1CO[C@H]2[C@@H]1OC[C@@H]2NC(=S)Nc1ccc(Cl)cc1	i	?	-26.0%	44.7µM*
C#CCNC[C@@H]1C=C(C)[C@H](Cc2nnc(Cc3c[nH]c4ccccc34)o2)C[C@H]1C(C)C	i	?	-12.7%[70.6 µM]	50.1µM*
Cn1cc(CN2CCOc3cc([S+](=O)([O-])Nc4cccnc4)ccc3C2)cn1	i	100µM*	6.2%[70.6 µM]	2.9%[172 µM]
COc1cc(CNC(=O)c2cc(-c3ccc(Cl)cc3Cl)nc3c2cnn3C)cc(OC)c1	/	?	/	44.7µM*
O=C(NC1CCN(Cc2ccccc2)CC1)C1CN(C2CCCCC2)C(=O)N1 (centres undefined)	/	-17.2%	/	?
COc1ccc2cc1Nc1ccc(cc1)C[C@H](NCc1cccc(O)c1)C(=O)N(C)[C@@H](C(=O)Nc1ccccc1)C2	i	?	-29.9%	?
CC(C)N1CC(C(=O)NCc2ccc(C(F)(F)F)cc2)NC1=O (centres undefined)	/	-20.3%[138 µM]	/	-29.5%[172 µM]
O=C(NCC12CCCC=C1N(CC1CC1)C(=O)CC2)C1CCOCC1 (centres undefined)	/	-14.4%	/	-7.8%
COCCOCc1nc(C2CCN(C(=O)CC3CCCCC3)C2)no1 (centres undefined)	/	-14.3%	/	-9.6%
CN1CCc2c([nH]c3ccccc23)C12CCN(C(=O)c1ccc3ccccc3n1)CC2	i	-16.8%	1.6%	-28.7%
CC(=O)Nc1cccc(-c2n[nH]c3c2CC(=O)N(Cc2ccccc2)C3)c1	i	?	-25.8%[70.6 µM]	100µM*
CN1Cc2ncnc(NCCCO)c2CN(c2ccccc2)C1=O	i	-17.5%[138 µM]	0.3%[70.6 µM]	-9.4%[172 µM]
COCCn1ncc(N2CCCC(CC(=O)NCc3ccc(OC)cc3)C2)cc1=O (centres undefined)	i	-5.8%	-14.8%	-2.8%
O=C(NCc1ccccc1F)c1ccc(-c2ccc(N3CCSCC3)nc2)cc1	?	-9.8%	-21.2%	?
Cc1noc2c(NC3CCN(C)CC3)cc(-c3ccccn3)nc12	i	?	-1.0%[70.6 µM]	112µM*
O=C(NCCc1nc(-c2cccnc2)no1)c1coc2c1C(=O)CCC2	i	?	-6.4%	?
COc1ccc(Nc2cnc3ccc(-c4cccc(CO)c4)nn23)cc1OC	?	?	-15.2%[70.6 µM]	?
COc1ccc(-c2ccc3c(n2)c(=O)ncn3CC2CC2)cc1OC	i	?	-0.2%[70.6 µM]	i
CCC(C)NC(=O)C(NC(=O)c1cccc(OC)c1)C1CCN(C(=O)CC(C)(C)C)CC1 (centres undefined)	i	-15.0%	1.9%	-5.5%
CCn1cc(CN(C)C2CCc3nn(CC4CC4)c(=O)n3CC2)c(C)n1 (centres undefined)	i	-6.4%	0.5%	4.4%
SMILES	Luciferase inh	3T3 cytotox	NPR1 antag	HEK cytotox
O=C1NCc2ccccc2CC12CCN(Cc1ccc(F)c(Cl)c1)CC2	/	-23.4%	/	?
OCc1ccc(-c2cc(-c3ccncc3)c3cncn3c2)cc1	i	39.8µM*	1.9%[70.6 µM]	?
CC(C)(C)c1ccc(C(=O)N2CCN(C(=O)c3nnn4c3COC(c3ccc(F)cc3)C4)CC2)cc1 (centres undefined)	i	?	-17.8%	?
Cc1ccc(NC(=O)N2CCC[C@H]2c2nc(-c3ccc(F)cc3)n[nH]2)cc1C	/	28.2µM*	/	?
CCC1=C(C(=O)OC)C(c2ccccc2OC)N2C(CC(=O)N3CCCC3)=CSC2=N1 (centres undefined)	i	-14.5%	-26.2%	-26.8%
CO[C@@](C(=O)N1CCOC[C@H]1c1ncc(-c2ccccc2)[nH]1)(c1ccccc1)C(F)(F)F	i	44.7µM*	-26.5%	?
O=C1COc2ccc(-c3ccc(F)c(Cl)c3)nc2CN1Cc1nc2ccccc2s1	i	?	-10.3%	50.1µM*
CC(C)C[C@@H]1N[C@H](C(=O)NC(C)C)Cc2cn(Cc3ccccn3)c3cccc1c23	i	44.7µM*	-12.4%[70.6 µM]	28.2µM*
Cc1nn(-c2ccccc2)c2c1C(C)N(CC1CN(C(=O)c3ccccc3Cl)C1)C2=O (centres undefined)	/	?	/	50.1µM*
CC(=O)Nc1ccc(C2(C(=O)N(C)Cc3ccccc3)CCCCC2)cc1	i	?	2.1%	50.1µM*
CC(=O)Nc1ccc(-c2nnc3n2CCN(C(=O)c2ccccc2)C3)cc1	/	-2.5%	/	-18.1%
COc1ccc(NC(=O)Cc2c[nH]c3ncc(-c4cnn(C)c4)cc23)cn1	i	50.1µM*	-1.4%[70.6 µM]	-9.4%[172 µM]
COC(=O)CNC(=O)C1CCCN1Cc1cccc(-c2ccc(C)c(Cl)c2)c1 (centres undefined)	/	?	/	39.8µM*
COc1ccccc1CN1CCNc2cc(-c3ccccc3)ncc2C1	?	?	-3.2%[70.6 µM]	?
COCC(=O)NC[C@@H]1C=C(C)[C@H](Cc2nc3ccc(C)cc3[nH]2)C[C@H]1C(C)C	i	50.1µM*	-21.9%[70.6 µM]	?
COc1ccc(CN2CCC3(CC2)OC(=O)N(Cc2ccccc2C#N)C3(C)c2ccccc2)cc1O (centres undefined)	i	?	-18.9%	44.7µM*
Cc1ccccc1C(=O)NC1CCCN(c2ccnc3ccnn23)C1 (centres undefined)	/	-24.1%	/	?
O=C1Nc2ccc(-c3ccccc3F)cc2C(=O)N2CCN(C(=O)c3ccccc3)C[C@H]12	i	?	-2.1%[70.6 µM]	?
COCCN1CCCCCC(O)c2cc(C(=O)NCCCN3CCCc4ccccc43)ccc21 (centres undefined)	i	?	-8.2%	39.8µM*
Cc1ccnc(NCCNC(=O)C2CCC(=O)N(CC3CCCCC3)C2)c1 (centres undefined)	i	?	2.0%	-15.0%
COc1ccccc1CC(=O)N1CCCc2ncc(C(=O)NCCOc3ccccc3)cc21	i	-23.0%	-8.1%	?
Cc1oc(C(O)c2cccc(O)c2)nc1C(=O)Nc1ccc(N2CCOCC2)cc1 (centres undefined)	5.01µM*	?	?	?
CC(=O)N[C@H]1CC[C@]2(C)CCC([C@H](C)C(=O)N3CCC(C)CC3)[C@H](O)[C@H]2[C@@H]1C (some centres undefined)	i	-25.0%[174 µM]	8.8%[70.6 µM]	-1.5%[172 µM]
COc1ccc(OC)c(CN2CCNc3cnc(Nc4ccccc4)cc3C2)c1	i	?	-17.0%[70.6 µM]	70.8µM*
COc1ccccc1Cc1nccc(C2(c3ccccc3Cl)CCNCC2)n1	i	22.4µM*	-15.0%	?
CC1(c2ccccc2)N(Cc2ccccc2C#N)C(=O)OC12CCN(C(=O)Cc1ccc(O)cc1)CC2 (centres undefined)	i	11.2µM*	1.0%	-23.3%

Screening data from PubChem BioAssay.
